VP16 counter: inhibits Gal4-VP16 luciferase reporter, ROR gamma counter-screen; Potency, µM (titrated, usually from 53.6 µM), usual class: inhibitors; Drosophila S2 Gal4-VP16 UAS-luciferase, luminescence, 20 h; 310,000 compounds, 3.5% hits;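 also: Gal4-VP16 expression switched on by copper sulfate through the metallothionein promoter; nearly all actives have a fitted effect of over 50% in size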
RORgamma inh: ROR gamma (mouse) transcription inhibition; Potency, µM (top dose mostly 53.6 µM), most hits filed as inhibitors; P51450; AID 2551; 310,000 compounds, 5.4% hits; Drosophila S2 Gal4-RORgamma UAS-luciferase reporter, 20 h; also: nearly all actives have a fitted effect of over 60% in size
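Stably transfected Drosophila Schneider cells are the test system, with ROR gamma fused to Gal4 and luciferase under UAS control; luminescence is read after 20 hr of 700 uM copper sulfate induction at ambient temperature.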
GALK inhibitor: inhibitors of human galactokinase | P51570 | Purified GALK, Kinase-Glo residual ATP luminescence | Potency, µM (series often up to 57.5 µM), actives largely listed as inhibitors | 270,000 compounds, 0.007% hits
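ATP-depletion format; final 35 uM ATP, 100 uM D-galactose, 5 nM enzyme; pH 8.0 HEPES/Mg2+ buffer; 60 min RT; luminescence read 10 min after detection reagent.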
rTrxR1 inhibitor: blocks rat thioredoxin reductase 1. O89049. recombinant rTrxR1, NADPH fluorescence consumption, selenite substrate. Potency, µM (doses to about 114 µM), usual class: inhibitors. 390,000 compounds, 1% hits; also: nearly all actives have a fitted effect of over 65% in size
Target sequence (O89049 whole entry, looked up): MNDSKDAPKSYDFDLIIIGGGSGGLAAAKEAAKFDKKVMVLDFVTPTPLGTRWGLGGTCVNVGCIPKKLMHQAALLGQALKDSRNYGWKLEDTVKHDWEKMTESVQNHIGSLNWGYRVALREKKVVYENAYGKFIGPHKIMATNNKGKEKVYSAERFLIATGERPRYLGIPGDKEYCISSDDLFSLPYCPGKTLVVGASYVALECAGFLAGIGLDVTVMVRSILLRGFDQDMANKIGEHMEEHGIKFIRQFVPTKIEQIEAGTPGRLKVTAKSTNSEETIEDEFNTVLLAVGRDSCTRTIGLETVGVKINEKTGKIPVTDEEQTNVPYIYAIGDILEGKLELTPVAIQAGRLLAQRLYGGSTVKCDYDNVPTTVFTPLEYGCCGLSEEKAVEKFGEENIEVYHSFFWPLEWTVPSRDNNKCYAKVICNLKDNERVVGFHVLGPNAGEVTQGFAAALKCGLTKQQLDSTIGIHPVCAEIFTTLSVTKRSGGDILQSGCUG
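Rat TrxR1 (90 nM in the dispensed reagent) was pre-reduced with 400 uM NADPH for 5 min at room temperature, then incubated with compound for 15 min. After 400 uM selenite was added, NADPH fluorescence (Ex 340/Em 450 nm) was followed for 8 min.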
Coupling enz: coupling enzyme interference in Giardia aldolase counter-screen | coupling enzyme system counterscreen, AmpLite Red fluorescence | activity change, negative = inhibition, % at 58.2 µM, hits read low | 290,000 compounds, 0.67% hits | AID 2472; in the data active = activity change below about -30%
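Compounds tested against the coupling enzymes alone at 57.5 uM final; readout was AmpLite Red fluorescence (525/598 nm) after 20 min at RT.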
TrxR1 substrate: is turned over as a substrate by rat TrxR1; O89049; purified TrxR1 substrate turnover, NADPH consumption readout; Potency, µM (highest dose often 114 µM); 390,000 compounds, 0.01% hits; also: nearly all actives have a fitted effect of over 50% in size
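Rat TrxR1, dispensed at 90 nM, was prereduced with 400 uM NADPH (final) for 5 min at ~22 deg C, then incubated with compound 15 min before 400 uM selenite. A first-read NADPH fluorescence drop versus no-compound background flagged substrates.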
Large screens that a line does not name were inactive. Sampled rows, rich in hits. Any-hit rate of the full collection: about 5.9%. Unless noted, calls follow the shape of the dose curve; as a rule, active = well fitted curve in the direction sought with a large enough effect; inconclusive = small, poorly fitted or top-dose-only effect, or another doubt; inactive = no such curve, though single readings can be large; an effect the other way counts as inactive or inconclusive.

CCC(C)(C)NC(=S)Nc1ccccc1C	VP16 counter 11µM, RORgamma inh 4µM
CCCCC(=O)N1C/C=C\C(c2ccc(OC)cc2)N(Cc2ccc(F)cc2)C(=O)[C@H]1Cc1ccccc1 (stereo partly drawn)	VP16 counter inconclusive, RORgamma inh inconclusive
CCCOc1ccc2c(c1)C(=NN=C(N)N)c1cc(OCCC)ccc1-2	RORgamma inh 14.1µM
Fc1ccc(CNC(=S)Nc2ccccc2F)cc1	VP16 counter inconclusive, RORgamma inh inconclusive
Cc1ccc(/C=N/NC(=O)c2cc(-c3ccncc3)nc3ccccc23)o1	none (no result: VP16 counter, RORgamma inh)
Cc1ccc(S(=O)(=O)NCCc2cc3ccc(C)c(C)c3[nH]c2=O)cc1	none
Cc1cc(C)nc(NN=C(c2ccccc2)c2ccccc2)n1	VP16 counter inconclusive, RORgamma inh 7.9µM
CC(=O)c1ccc(Sc2nnnn2-c2ccccc2)c([N+](=O)[O-])c1	VP16 counter 11µM, RORgamma inh 8.9µM, rTrxR1 inhibitor 7.9µM
CC(C)C(=O)NC(c1ccc(N(C)C)cc1)c1ccc2cccnc2c1O (stereo not drawn)	none (no result: VP16 counter, RORgamma inh, GALK inhibitor, Coupling enz)
COc1ccc(CCn2c(C)cc(C(=O)CSc3nc(N)cc(=O)[nH]3)c2C)cc1	VP16 counter inconclusive
CC1(C)CC(=O)C2=C(C1)NC(=S)C(C#N)C21CCCCC1 (stereo not drawn)	RORgamma inh 10µM, rTrxR1 inhibitor inconclusive
O=C(O)c1cc(/C=C/c2ccc(N3CCOCC3)cc2)nc2ccccc12	VP16 counter 5.01µM, RORgamma inh 6.31µM
c1ccn2cc(-c3ccc4c(c3)OCCO4)nc2c1	VP16 counter inconclusive, RORgamma inh 3.55µM
Cc1occc1C(=O)NNC(=O)c1ccccc1Br	none
CCc1ccccc1NC(=S)/N=C(\N)Nc1nc(C)c2cc(C)ccc2n1	VP16 counter 3.16µM, RORgamma inh 2.82µM
Cc1nn(C)cc1/C=N\NC(=O)c1ccc2c(c1)c(C)c(C)n2Cc1ccccc1	VP16 counter inconclusive, RORgamma inh 15.8µM
COCCCNC(=S)NNC(=O)c1ccccn1	RORgamma inh 14µM
Cn1c(=O)c2c(nc(Br)n2CCSc2nnnn2-c2ccccc2)n(C)c1=O	none
O=C(CCC(=O)c1ccc(F)cc1)OCc1nnc(-c2ccc([N+](=O)[O-])cc2)o1	rTrxR1 inhibitor 50µM (no result: VP16 counter, RORgamma inh, GALK inhibitor, Coupling enz)
COc1ccc(N=CC2=C(O)c3ccccc3C2=O)cc1	VP16 counter inconclusive, RORgamma inh 3.2µM
O=C(O)CCCn1cc(NC(=O)c2cc(F)c(F)cc2Cl)cn1	Coupling enz -34
Cn1c(SCC(=O)Nc2ccccc2F)nc2c(c1=O)SCC2	VP16 counter inconclusive, RORgamma inh inconclusive
C#CCCCO/N=C1/C[C@@H](O)[C@@H](O)[C@@H]2[C@@H]3C(=O)N(CCC(=O)OCC)C(=O)[C@H]3CC[C@@H]12	none (no result: GALK inhibitor, rTrxR1 inhibitor, TrxR1 substrate)
COc1cc(/C=N/NC(=O)c2cccc3ccccc23)cc(OC)c1OC	VP16 counter inconclusive (no result: GALK inhibitor)
CCCCNC(=O)c1onc(CSc2ccccc2CC)c1C(=O)O	none
CCCn1c(C(C)Nc2nc(-c3ccc(OC)cc3)cs2)nc2ccccc21 (stereo not drawn)	VP16 counter inconclusive, RORgamma inh 7.9µM (no result: GALK inhibitor)
CC(C)C1Nc2ccc(C(=O)NC3CCCCC3)cc2NC1=O (stereo not drawn)	none
O=C(NCc1ccccc1OC(F)(F)F)C1CCC(=O)N(Cc2ccccn2)C1 (stereo not drawn)	none
CN1C=CC2=C(C#N)C(N)C(C#N)(C#N)[C@H](c3ccccc3)[C@H]2C1 (stereo partly drawn)	Coupling enz -30.0
NC(=O)CSc1oc(-c2cccs2)nc1S(=O)(=O)c1ccc(Br)cc1	none (no result: VP16 counter, RORgamma inh, GALK inhibitor, Coupling enz)
CN(Cc1ccccc1)C(=O)c1[nH]cnc1C(=O)Nc1ccc(Cl)cc1	none (no result: VP16 counter, RORgamma inh, GALK inhibitor, Coupling enz)
COc1cc(/C=C/[N+](=O)[O-])ccc1OC(=O)c1cc2ccccc2oc1=O	VP16 counter 7.08µM, RORgamma inh 15.8µM, rTrxR1 inhibitor inconclusive
CN1C[C@@H]2[C@@H]3C(=O)N(Cc4ccccc4)C(=O)[C@@H]3[C@](Cc3ccccc3)(C1=O)N2C(=O)c1ccc(Br)cc1	none (no result: VP16 counter, RORgamma inh, GALK inhibitor, Coupling enz)
Cn1c(-c2ccccc2)c(C(=O)CCl)c2ccccc21	VP16 counter inconclusive, RORgamma inh 7.1µM
COc1ccc(C(=O)OCC(=O)NC(=O)NC2CCCC2)cc1[N+](=O)[O-]	none (no result: VP16 counter, RORgamma inh, GALK inhibitor, Coupling enz)
COc1ccc(-c2nn(-c3ccccc3)cc2/C=N/NS(=O)(=O)c2ccccc2)cc1	RORgamma inh inconclusive
Cc1ccc(SCCNC(=S)Nc2ccc(C)c(C)c2)cc1	VP16 counter 8.9µM, RORgamma inh 4.5µM
CCOC(=O)C1=C(C)NC(=S)NC1/C=C/c1ccccc1 (stereo not drawn)	VP16 counter 2µM, RORgamma inh 1.8µM
O=C(Cn1cc([N+](=O)[O-])nc1[N+](=O)[O-])N1CCN(c2ccccc2)CC1	VP16 counter inconclusive, RORgamma inh 5.6µM
O=C(NCCN1CCOCC1)c1cc(Br)ccc1Cl	none
COCCCNC(=O)CC(=O)N/N=C\c1ccc(SC)cc1	Coupling enz -70.0
CCN(CC)CCOc1ccc(/C(=C(\Cl)c2ccccc2)c2ccccc2)cc1	none (no result: GALK inhibitor)
Cc1cc(C)c2nc(NNC(=O)c3cc(=O)c4ccccc4o3)sc2c1	VP16 counter inconclusive, RORgamma inh 5µM
CC(=O)N1CCc2cc(C(=O)CN3CCN(C(=O)c4ccco4)CC3)ccc21	RORgamma inh inconclusive, rTrxR1 inhibitor 15.8µM
CC(C)(C)NC(=O)NC12CC3CC(CC(C3)C1)C2	none
Cc1ccc(S(=O)(=O)N2CCOCC2)cc1NC(=O)COC(=O)CCC(=O)c1ccc(F)cc1	none (no result: VP16 counter, RORgamma inh, GALK inhibitor, Coupling enz)
COc1ccccc1/C=C\C=N\n1c(-c2ccc(Cl)cc2Cl)n[nH]c1=S	VP16 counter 10µM, RORgamma inh 7.9µM
CC(C)(C)Cc1nc2ccccc2n1CCc1ccccc1	VP16 counter 15.8µM, RORgamma inh 7.94µM
COc1cc(/C=N\NC(=O)CNC(=O)C2COc3ccccc3O2)ccc1O (stereo not drawn)	none
COc1ccc(NC(=S)NC2CCCCCC2)c(OC)c1	VP16 counter 7.08µM, RORgamma inh 3.16µM
CC1CN(C2=Nc3cccc4cccc2c34)CC(C)O1 (stereo not drawn)	RORgamma inh inconclusive, Coupling enz -46
CCc1cccc(C)c1NC(=S)N1CCCCC1c1cccnc1 (stereo not drawn)	none
O=C(N/N=C/c1ccccn1)c1cccc(S(=O)(=O)Nc2ccccc2Cl)c1	VP16 counter inconclusive, RORgamma inh 20µM
O=C(NNc1nc2c(F)cc(F)cc2s1)C1COc2ccccc2O1 (stereo not drawn)	RORgamma inh 13µM
O=C(NC(=S)Nc1cc(Cl)ccc1N1CCOCC1)c1ccc(-c2cccc(Cl)c2)o1	none
C/C(=N\NC(=S)NCc1ccccc1)c1cccs1	VP16 counter 2µM, RORgamma inh 0.447µM
COc1ccc(C(=O)NC(=S)NCCO)cc1Br	VP16 counter 1.12µM, RORgamma inh 0.794µM
C(=C/c1nccc2c1[nH]c1ccccc12)/c1ccc2c(c1)OCO2	RORgamma inh 0.89µM
COc1cc2nc(=S)n3[nH]c(COc4ccccc4C)nc3c2cc1OC	VP16 counter 0.4µM, RORgamma inh 0.2µM, rTrxR1 inhibitor inconclusive (no result: GALK inhibitor)
COc1cccc(C(=O)Nc2ccccc2C(=O)OCc2cc(=O)n3c(C)csc3n2)c1	none (no result: VP16 counter, RORgamma inh, GALK inhibitor, Coupling enz)
O=[N+]([O-])c1ccccc1/C=N/Nc1nc(N2CCCC2)nc(N2CCCC2)n1	RORgamma inh 12.6µM

Screening data (PubChem BioAssay)
